Results filed as inconclusive are left out. A number with no mark means an inactive call. Activity calls are given as the source filed them. Calls follow the shape of the dose curve; as a rule, active = well fitted inhibition curve with a large enough effect; inconclusive = small, poorly fitted or top-dose-only effect; inactive = flat fitted curve, though single readings scatter.
These compounds were tested on Zika virus NS2B-NS3 protease (assay: Primary screen GU AMC qHTS for Zika virus inhibitors (AID 1347154;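 also: 0% = no-inhibitor control and -100% = no-enzyme control; nearly all actives have a fitted effect of over 70% in size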)). Conditions: Zika NS2B-NS3 unlinked protease, AMC fluorogenic substrate; series mostly up to 54.1 µM; activity change, negative = inhibition: at the top concentration.
In short: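 Unlinked Zika NS2B hydrophilic domain/NS3 protease domain noncovalent complex (25 nM final) in 10 mM Tris-HCl pH 8.0, 0.01% Tween 20, with AMC peptide substrate. Fluorescence (ex 340, em 450 nm) change over 15 min, room temperature; percent inhibition fitted to 4-parameter Hill equation.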
Cc1nc2ccccc2n1Cc1ccc(Cl)cc1 was tested, and the “activity change, negative = inhibition” value was -6.25%.
With S=c1[nH]c2ccccc2s1 the “activity change, negative = inhibition” value was -3.33% [at 104 µM].
For NC(=S)NCCC[C@H](N)C(=O)O, the “activity change, negative = inhibition” value was 9.32% [at 104 µM].
In the case of C[N+]1(C)CCC(OC(=O)C(c2ccccc2)c2ccccc2)CC1, the Potency is reported as “inactive”.
In the case of O=C(CS)Nc1ccccc1, the “activity change, negative = inhibition” value is reported as -5.63%.
For Nc1nc2ccc([N+](=O)[O-])cc2s1, the “activity change, negative = inhibition” value was -9.46% [at 104 µM].
Cc1c(Nc2ncccc2C(=O)O)cccc1C(F)(F)F was tested, and the “activity change, negative = inhibition” value was -2.54%.
With CCCOC(=O)c1ccc(O)cc1 the “activity change, negative = inhibition” value was 6.4% [at 104 µM].
In the case of CC(C(=O)O)c1ccc(C(=O)c2cccs2)cc1 (configuration not stated), the “activity change, negative = inhibition” value is reported as -6.05%.
CO[C@@]1(NC(=O)Cc2cccs2)C(=O)N2C(C(=O)O)=C(COC(N)=O)CS[C@@H]21 was tested, and the “activity change, negative = inhibition” value was -5.42%.
In the case of CC1(C)C[C@@H]1C(=O)N/C(=C\CCCCSC[C@H](N)C(=O)O)C(=O)O, the “activity change, negative = inhibition” value is reported as 9.2%.
For COC(=O)C1=C(C)NC(C)=C(C(=O)OCC(C)C)C1c1ccccc1[N+](=O)[O-] (configuration not stated), the Potency was “inactive”.
With O=C1CN(/N=C/c2ccc([N+](=O)[O-])o2)C(=O)N1 the “activity change, negative = inhibition” value was -8.24%.
With COc1ccc(-c2cc(=S)ss2)cc1 the “activity change, negative = inhibition” value was -9.05%.
For O=C(O)c1cc([N+](=O)[O-])ccc1NCCCc1ccccc1, the “activity change, negative = inhibition” value was 4.05%.
With O=c1cc(-c2ccccc2)oc2ccccc12 the “activity change, negative = inhibition” value was -5.73% [at 104 µM].
With Cc1[nH]cnc1CN1CCc2c(c3ccccc3n2C)C1=O the “activity change, negative = inhibition” value was -6.73%.
With O=C1CN(/N=C/c2ccc(-c3ccc([N+](=O)[O-])cc3)o2)C(=O)N1 the “activity change, negative = inhibition” value was 16.9% [at 104 µM].
For CN1CCC[C@H]1c1cccnc1, the “activity change, negative = inhibition” value was 5.79%.
O=C(CCN1CCN(CCO)CC1)N1c2ccccc2Sc2ccc(C(F)(F)F)cc21 was tested, and the “activity change, negative = inhibition” value was 1.76%.
For CCCC(=O)OC[C@@H](OC(=O)CCC)[C@@H](OC(=O)CCC)[C@H](Cn1c2nc(=O)[nH]c(=O)c-2nc2cc(C)c(C)cc21)OC(=O)CCC, the “activity change, negative = inhibition” value was -12.6%.
CCCCCCCCCCCCCCCCCC(=O)O was tested, and the “activity change, negative = inhibition” value was -3.93%.
c1ccc(CCNc2nc(-c3ccccc3)cs2)cc1 was tested, and the “activity change, negative = inhibition” value was -11.5%.
For COc1cc(NC(C)CCCN)c2ncccc2c1 (configuration not stated), the “activity change, negative = inhibition” value was -3.81%.
CSc1nc(N)c2ncn([C@@H]3O[C@H](COP(=O)(O)OP(=O)(O)OP(=O)(O)O)[C@@H](O)[C@H]3O)c2n1 was tested, and the “activity change, negative = inhibition” value was -15.3%.
With O=C(O)c1cc(=O)c2ccccc2[nH]1 the “activity change, negative = inhibition” value was -14%.
CCCCC1C(=O)N(c2ccccc2)N(c2ccc(O)cc2)C1=O (configuration not stated) was tested, and the “activity change, negative = inhibition” value was -12.2%.
COc1cc(/C=C/C(=O)CC(=O)/C=C/c2ccc(O)c(OC)c2)ccc1O was tested, and the “activity change, negative = inhibition” value was 11%.
In the case of COc1cc2c3cc1Oc1cc(ccc1O)C[C@@H]1c4c(cc(OC)c(O)c4Oc4ccc(cc4)C[C@@H]3N(C)CC2)CC[N+]1(C)C, the “activity change, negative = inhibition” value is reported as -2.37%.
For O=C(/C=C/c1ccccc1)NCCO, the “activity change, negative = inhibition” value was -9.4%.
With CNC(=O)[C@H]1O[C@@H](n2cnc3c(NCc4cccc(I)c4)ncnc32)[C@H](O)[C@@H]1O the Potency was “inactive”.
For O=c1[nH]c2ccccc2n1CCCN1CCN(C(c2ccccc2)c2ccccc2)CC1, the “activity change, negative = inhibition” value was -14.4%.
With N=C(N)N the “activity change, negative = inhibition” value was 0.732%.
For Cc1ccc(C(=O)c2ccc(CC(=O)O)n2C)cc1, the “activity change, negative = inhibition” value was -2.61%.
CC(C)(C)c1nnc(NS(=O)(=O)c2ccc(N)cc2)s1 was tested, and the “activity change, negative = inhibition” value was -1.9%.
For O=C(O)c1ccccc1Nc1cccc(C(F)(F)F)c1, the “activity change, negative = inhibition” value was -2.28%.
In the case of O=C(O)Cc1ccc(-c2ccccc2)cc1, the “activity change, negative = inhibition” value is reported as 0.212%.

Source: PubChem BioAssay (NCATS)
